Assay [1] in a line: NCI Yeast Anticancer Drug Screen. Data for the rad50 strain (AID 155).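 Note: 0% = growth of vehicle-only cultures of the same strain.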 To be noted: S. cerevisiae rad50 strain growth inhibition; at 50.0 µM; stronger effect = higher value. In a few lines: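 Growth of the mutant yeast was measured after compound exposure and referenced to vehicle-treated cultures.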
The nature of assay [2]: NCI Yeast Anticancer Drug Screen. Data for the mec2-1 strain (AID 157). To be noted: S. cerevisiae mec2-1 strain, at 50.0 µM, stronger effect = higher value. In a few lines: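 Using mec2-1 yeast: add compound, measure growth, express inhibition versus vehicle-treated cultures.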
A short description of assay [3]: NCI Yeast Anticancer Drug Screen. Data for the sgs1 mgt1 strain (AID 161).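 Note: 0% = growth of cultures given vehicle only.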 The settings on record: S. cerevisiae sgs1 mgt1 strain, at 50.0 µM, stronger effect = higher value. In a few lines: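 Compounds are added to genetically altered yeast, and growth is compared with cultures given vehicle alone to give percent inhibition.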
Assay [4] can be described thus: NCI Yeast Anticancer Drug Screen. Data for the cln2 rad14 strain (AID 165).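 Note: 0% = growth equal to vehicle treated cultures.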 To be noted: S. cerevisiae cln2 rad14 strain, at 50.0 µM, stronger effect = higher value. The procedure, abridged: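 Yeast strain cln2 rad14, bearing defects in cell cycle control and DNA repair, serves as the test system; values reflect growth inhibition compared with vehicle.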
A short description of assay [5]: NCI Yeast Anticancer Drug Screen. Data for the bub3 strain (AID 167). To be noted: S. cerevisiae bub3 mutant strain, at 50.0 µM, stronger effect = higher value. The procedure, abridged:
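Whole-cell yeast assay. The mutant strain was incubated with compounds, and growth inhibition was determined by comparison with vehicle-treated cells.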

Assay [6] is described as follows: NCI Yeast Anticancer Drug Screen. Data for the mlh1 rad18 strain (AID 175). To be noted: S. cerevisiae mlh1 rad18 strain growth inhibition; at 50.0 µM; stronger effect = higher value. In a few lines:
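Steps: expose repair-defective yeast to compound; measure growth; express inhibition against vehicle-treated controls.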

The text below walks through data of PubChem BioAssay (NCI).

Compounds without any hit were thinned out: in the full panel of roughly 79,000, 15% have a hit. Unmarked numbers belong to inactive results. Calls of active or inactive are those of the source. Cut-off read from the data, not from the text of the source: active = growth inhibition above about 70%; inactive = the rest.

For `c1cc2cc(c1)CNCCNCCNCc1cccc(c1)CNCCNCCNC2`, the growth inhibition in assay [1] was -22.4%; in assay [2], -17.4%; in assay [3], -30.6%; in assay [4], 16.9%; in assay [5], 6%; in assay [6] it was -2.9%.
Turning to `Cc1c(Cl)ccc2c1NC(=O)C2(O)C1Cc2ccccc2C1=O` (stereo not given), the growth inhibition in assay [1] was 44.5%; in assay [2], 21.1%; in assay [3] it was 37.5%; in assay [4] it was 34%; in assay [5], 15.1%; in assay [6], 28%.
Take `Cc1ccc(C)c(NC(=O)Oc2cc(C)c(Cl)cc2C(C)C)c1`: the growth inhibition is 85.8% (active) in assay [1]; 99.2% (active) in assay [2]; 98.5% (active) in assay [3]; 72.8% (active) in assay [4]; 98.5% (active) in assay [5]; 98.8% (active) in assay [6].
As for `CCCCN(CCCC)C(=Nc1ccccc1)N(CCCC)CCCC`, the growth inhibition in assay [1] was -13.2%; in assay [2] it was -3.4%; in assay [3] it was -23.8%; in assay [4] it was 10%; in assay [5] it was -38.9%; in assay [6], -15.3%.
As to `CCCCNC(=O)c1ccccc1N`, the growth inhibition in assay [1] is -20.2%; in assay [2], -6.15%; in assay [3], -30.7%; in assay [4], -8%; in assay [5], -16%; in assay [6] it was -22.4%.
`CCOC(=O)c1ccccc1O`: the growth inhibition is -17.8% in assay [1]; -5.8% in assay [2]; -8.6% in assay [3]; -38.4% in assay [4]; -12.4% in assay [5]; 9.5% in assay [6].
As for `CC1(CO)COC(=O)C(C)(C2(C)NC(C)(CO)COC2=O)N1` (stereo not given), the growth inhibition in assay [1] was 3.6%; in assay [2], -17.6%; in assay [3] it was -17.6%; in assay [4] it was 13.1%; in assay [5], -24.2%; in assay [6], 4.05%.
Turning to `O=C(CSC1=NCCN1)c1ccccc1`, the growth inhibition in assay [1] is -17.9%; in assay [2], 6.3%; in assay [3] it was -27.1%; in assay [4], -57.9%; in assay [5], 8.55%; in assay [6], 11.6%.
With `C=C(c1nc2ccc(Cl)cc2[nH]c1=O)C(O)c1ccc(C(O)C(=O)c2nc3ccc(Cl)cc3[nH]c2=O)cc1` (stereo not given), the growth inhibition in assay [1] is 5.85%; in assay [2], 4.55%; in assay [3] it was -15.6%; in assay [4] it was -68.8%; in assay [5], -1.4%; in assay [6] it was 9.05%.
Take `C/C(=N/NC(N)=O)c1cn[nH]c1C`: the growth inhibition in assay [1] was -27.6%; in assay [2] it was -14.8%; in assay [3], 3.7%; in assay [4], -66%; in assay [5], 11.9%; in assay [6] it was 11.8%.
Regarding `O=c1[nH]c(=O)n(C2OC(CF)C(O)C2O)cc1N1CCOCC1` (stereo not given), the growth inhibition in assay [1] was 16.9%; in assay [2], 18%; in assay [3], 18%; in assay [4], 17.7%; in assay [5], 19.5%; in assay [6] it was 33%.
`Cc1cc(C)c(CCl)c(C)c1CCl`: the growth inhibition in assay [1] is 0.9%; in assay [2], 2%; in assay [3], -9.1%; in assay [4], -57.5%; in assay [5], 5.75%; in assay [6] it was 10.2%.
Consider `CC1(C)CC(=O)c2c(N)n[nH]c2C1`, for which the growth inhibition in assay [1] was -0.35%; in assay [2], 3.1%; in assay [3], -8.55%; in assay [4] it was -2.2%; in assay [5], 1.35%; in assay [6], -15%.
Take `CC(=O)c1ccc(C(C)=O)c(OCc2ccccc2)c1`: the growth inhibition in assay [1] is -4.45%; in assay [2], -12.4%; in assay [3], -8.25%; in assay [4] it was -27.9%; in assay [5], -5.95%; in assay [6], -5.05%.
For `CC1CN(C(=O)Cn2cnc([N+](=O)[O-])n2)CC(C)O1` (stereo not given), the growth inhibition is 7.65% in assay [1]; 14.2% in assay [2]; 2.75% in assay [3]; 65.2% in assay [4]; 29.8% in assay [5]; 12.7% in assay [6].
Regarding `COC1OC(COC(=O)c2ccccc2)C(OC(=O)c2ccccc2)C1NC(C)=O` (stereo not given), the growth inhibition in assay [1] was 14.1%; in assay [2], 18.7%; in assay [3], 12.7%; in assay [4], 62.1%; in assay [5] it was 39.1%; in assay [6], 28.4%.
With `CCOC(=O)CCC(C(=O)OCC)C(C)C(=O)OCC` (stereo not given), the growth inhibition in assay [1] is -25.4%; in assay [2] it was -19.1%; in assay [3], -25.8%; in assay [4], -11.7%; in assay [5], 4.1%; in assay [6], -15.2%.
`NC1=NNC(=O)/C1=C/c1ccccc1`: the growth inhibition was 16.6% in assay [1]; 5.85% in assay [2]; 0.55% in assay [3]; -17.1% in assay [4]; -10.2% in assay [5]; 22.2% in assay [6].
For `CC1CN=C(c2ccccc2)C(c2ccccc2)=N1` (stereo not given), the growth inhibition in assay [1] was -24.2%; in assay [2], 1.3%; in assay [3], -6.4%; in assay [4], -6.15%; in assay [5], -12.5%; in assay [6], -22.3%.
In the case of `C/C=N\N1C(=O)c2ccccc2C1=O`, the growth inhibition was 11.5% in assay [1]; 13.7% in assay [2]; 13.8% in assay [3]; 9.1% in assay [4]; 19.4% in assay [5]; 14.8% in assay [6].
